The list is not random: actives were taken first. Their share in the collection is about 17%.
ClpP mod = qHTS Assay for Activators of ClpP | ATP-dependent Clp protease proteolytic subunit (Bacillus subtilis (strain 168)), P80244 | purified B. subtilis ClpP, FRET peptide cleavage, 20 min | Potency, µM (top dose mostly 57.5 µM) | actives 1.9% (n = 340,000) | AID 651965, 2013; active = well fitted falling curve with a large enough effect; inconclusive = small, poorly fitted or top-dose-only effect; inactive = no such curve, though single readings can be large or run the other way; note: the source files actives as falling curves though it sought activators and does not explain the sign; nearly all actives have a fitted effect of over 65% in size
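Purified B. subtilis ClpP, 10 microg/mL final in Tris/HCl pH8 with KCl, BSA, glycerol and Tween-20, cleaved an Abz/nitrotyrosine-quenched decapeptide. Fluorescence (ex 320, em 430) was read at 0 and 20 min at room temperature. Delta was normalized to 5.8 microM ADEP and DMSO/no-enzyme controls.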
TDP1 cell noCPT = qHTS for Inhibitors of human tyrosyl-DNA phosphodiesterase 1 (TDP1): qHTS in cells in absence of CPT. Potency, µM (titrated, usually from 46.2 µM), most hits filed as inhibitors. actives 15% (n = 420,000). DT40 Tdp1-/- hTDP1 cells, no CPT, ATP luminescence, 48 h. AID 686978, 2013; note: nearly all actives have a fitted effect of over 55% in size
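Seeded 400 DT40-hTDP1 cells/well (vehicle DMSO, no 20 nM CPT); pinned compounds; ≥48 hr at 37 °C; CellTiter-Glo luminescence as viability measure.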
DT40 TDP1 CPT = DT40-hTDP1 cell growth loss with CPT. chicken DT40 Tdp1-/-;hTDP1 cells + 20 nM CPT, ATP luminescence, 48 h. Potency, µM (doses to about 46.2 µM), usual class: inhibitors. actives 12% (n = 420,000); note: nearly all actives have a fitted effect of over 55% in size
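Cell growth measured by CellTiter-Glo luminescence after a minimum 48 h, 37 C compound exposure with 20 nM CPT in Tdp1-knockout DT40 cells stably expressing hTDP1, seeded 400/well; qHTS titration format.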
TDP1 block = TDP1 (human) enzyme inhibition; Q9NUW8; recombinant TDP1, AlphaScreen DNA substrate cleavage; Potency, µM (series often up to 130 µM), actives largely listed as inhibitors; actives 0.28% (n = 350,000); AID 485290; note: nearly all actives have a fitted effect of over 40% in size
Target sequence (Q9NUW8 whole entry, looked up): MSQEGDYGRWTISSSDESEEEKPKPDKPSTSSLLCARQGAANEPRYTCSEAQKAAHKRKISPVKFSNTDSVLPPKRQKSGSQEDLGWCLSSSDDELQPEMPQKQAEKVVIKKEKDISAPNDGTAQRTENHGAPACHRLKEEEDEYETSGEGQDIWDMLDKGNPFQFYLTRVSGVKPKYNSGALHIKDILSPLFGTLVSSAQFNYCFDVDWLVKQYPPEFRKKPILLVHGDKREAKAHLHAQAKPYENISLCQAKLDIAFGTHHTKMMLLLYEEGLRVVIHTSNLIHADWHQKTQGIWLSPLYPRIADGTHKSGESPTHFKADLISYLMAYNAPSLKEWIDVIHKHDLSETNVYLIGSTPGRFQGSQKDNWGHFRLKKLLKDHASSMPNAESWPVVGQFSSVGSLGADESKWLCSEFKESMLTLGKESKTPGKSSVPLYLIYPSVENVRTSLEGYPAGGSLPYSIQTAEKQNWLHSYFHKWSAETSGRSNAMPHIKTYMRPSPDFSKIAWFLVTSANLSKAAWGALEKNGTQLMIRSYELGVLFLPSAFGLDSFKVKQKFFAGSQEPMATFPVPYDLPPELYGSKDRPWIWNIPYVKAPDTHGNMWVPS
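Tdp1 1 nM final; 15 min RT w/ cpd; substrate 15 nM, 5 min; beads 10 ug/ml, 10 min; AlphaScreen read. Neg ctrl: no enzyme.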
A number is an active result; [ ] = another dose, or the depositor's remark. Unless noted, calls come from the whole dose curve; as a rule, active = well fitted curve in the direction sought with a large enough effect; inconclusive = small, poorly fitted or top-dose-only effect, or another doubt; inactive = no such curve, though single readings can be large; an effect the other way counts as inactive or inconclusive.

Screening CCOC(=O)[C@]12CCC=C1N(Cc1ccccc1)C(=O)[C@H](CC(=O)NCc1ccc(OC)c(OC)c1)C2 returned ClpP mod inactive, TDP1 cell noCPT inconclusive and DT40 TDP1 CPT inconclusive.
Screening COc1ccc(CCC(=O)NCc2ccc3c(c2)CCN3C(=O)c2ccc(Cl)cc2)cc1 returned ClpP mod inactive, TDP1 cell noCPT inconclusive, DT40 TDP1 CPT inactive and TDP1 block inactive.
Screening CCN(CC1CCCO1)C(=O)c1cc(COc2ccc(OC)cc2Cl)on1 (stereo not given) returned ClpP mod inactive, TDP1 cell noCPT inactive, DT40 TDP1 CPT inconclusive and TDP1 block inactive.
`CN(CC1COCCO1)C(=O)c1cnn(-c2ncc3c(n2)-c2ccccc2CC3)c1C1CC1` (stereo not given) gave TDP1 cell noCPT inactive and DT40 TDP1 CPT inconclusive.
Screening Cn1c(N)c(C(=O)COC(=O)c2ccc([N+](=O)[O-])o2)c(=O)n(C)c1=O returned TDP1 cell noCPT inconclusive, DT40 TDP1 CPT 18µM and TDP1 block inactive.
Screening CCc1nnc(NC(=O)c2ccc(S(=O)(=O)N(CC)Cc3ccccc3)cc2)o1 returned ClpP mod inactive, TDP1 cell noCPT 7.3µM, DT40 TDP1 CPT 12µM and TDP1 block inactive.
C=CCOC(=O)/C=C/NC(=O)/C=C/C=C/CCCCCCCC(C)O (stereo not given) was read as TDP1 block inactive[21 µM].
`Cc1cccc(Nc2c3c(nc4ncnn24)CCC3)c1` gave ClpP mod inactive, TDP1 cell noCPT inconclusive, DT40 TDP1 CPT inactive and TDP1 block inactive.
`COc1ncc2ncc(=O)n(C[C@H]3CCCO3)c2n1` gave TDP1 cell noCPT inactive and DT40 TDP1 CPT inactive.
`CCn1cc(CCC(=O)NCc2cccc(OC)c2OC)c2ccccc21` gave ClpP mod inactive, TDP1 cell noCPT 16µM and DT40 TDP1 CPT 18µM.
C=CCNC(=O)C1COc2ccccc2O1 (stereo not given) was read as TDP1 cell noCPT inactive, DT40 TDP1 CPT inactive and TDP1 block inactive.
`Cc1n[nH]c(C)c1S(=O)(=O)N1CCCC(C(=O)NC2CCCCC2)C1` (stereo not given) gave ClpP mod inactive, TDP1 cell noCPT inactive and DT40 TDP1 CPT inactive.
Screening CC1=C(C(=O)N(C(C)C)C(C)C)CC(CC(=O)NCc2cccc3ccccc23)C(=O)N1CCC1=CCCCC1 (stereo not given) returned ClpP mod inactive, TDP1 cell noCPT inconclusive and DT40 TDP1 CPT inconclusive.
`CCOC(=O)c1ccc(NC(=S)N2CCSC2c2ccc(Cl)cc2)cc1` (stereo not given) gave ClpP mod inactive, TDP1 cell noCPT 16.4µM, DT40 TDP1 CPT inconclusive and TDP1 block inactive.
Screening CC1CCN(CCCCOc2ccc(C(C)(C)C)cc2)CC1 returned ClpP mod inactive, TDP1 cell noCPT inconclusive and DT40 TDP1 CPT 23.1µM.
`COc1cc(NC(=O)c2ccccc2)c(C)cc1NC(=O)CC(CC(=O)O)c1ccccc1` (stereo not given) gave TDP1 cell noCPT inactive and DT40 TDP1 CPT inactive.
O=C(CCn1c(=S)oc2ccccc21)N1CCN(c2ccc(F)cc2)CC1 was read as ClpP mod inactive, TDP1 cell noCPT inconclusive, DT40 TDP1 CPT inconclusive and TDP1 block inactive.
Screening NNC(=O)/C(=C\c1ccc(Br)cc1)NC(=O)c1cccs1 returned ClpP mod inactive, TDP1 cell noCPT inactive, DT40 TDP1 CPT inactive and TDP1 block inactive.
`Cc1ccc(Nc2c(-c3cccnc3)nc3ccc(C)cn23)cc1` gave ClpP mod inactive, TDP1 cell noCPT inconclusive, DT40 TDP1 CPT inconclusive and TDP1 block inactive[12.3 µM].
`COc1cccc(C(=O)Nc2cccc(-c3ccc(N4CCOCC4)nn3)c2)c1OC` gave TDP1 cell noCPT 23µM, DT40 TDP1 CPT inconclusive and TDP1 block inactive.
Screening Cc1ccc(CNC(=O)C(=O)NCC(c2ccco2)S(=O)(=O)c2ccccc2)cc1 (stereo not given) returned ClpP mod inactive, TDP1 cell noCPT inactive, DT40 TDP1 CPT inactive and TDP1 block inactive.
Screening CCCCCc1c(C)nc(Nc2ccc(F)cc2)[nH]c1=O returned ClpP mod inactive, TDP1 cell noCPT 16.4µM, DT40 TDP1 CPT inconclusive and TDP1 block inactive.
`COc1ccccc1NC(=O)CSc1ccc(-c2ccccn2)nn1` gave ClpP mod inactive, TDP1 cell noCPT inconclusive, DT40 TDP1 CPT inconclusive and TDP1 block inactive.
CC(/C=N/Nc1nc(C)cc(C)n1)=C\c1ccc(C(C)C)cc1 was read as ClpP mod inactive, TDP1 cell noCPT inconclusive, DT40 TDP1 CPT inconclusive and TDP1 block inactive.
For COc1ccc(S(=O)(=O)NNC(=O)Cc2csc(C)n2)cc1[N+](=O)[O-] the results were TDP1 cell noCPT inactive, DT40 TDP1 CPT inconclusive and TDP1 block inactive[0.505 µM].
For COc1ccc(C(C)(NC(C)=O)c2nc(-c3cccc(F)c3)cs2)cc1 (stereo not given) the results were ClpP mod inactive, TDP1 cell noCPT inconclusive and DT40 TDP1 CPT inconclusive.
`O=C(COc1ccc(Br)cc1)N(Cc1ccco1)C1CCS(=O)(=O)C1` (stereo not given) gave ClpP mod inactive, TDP1 cell noCPT inactive, DT40 TDP1 CPT inactive and TDP1 block inactive.
COc1ccc(C(=O)c2cc([N+](=O)[O-])ccc2N2CCOCC2)cc1 was read as ClpP mod inactive, TDP1 cell noCPT 0.033µM, DT40 TDP1 CPT 0.026µM and TDP1 block inactive.
`O=C(/C=C/[C@H]1O[C@@H](n2cnc3c(NC(=O)c4ccccc4)ncnc32)[C@H](O)[C@@H]1O)NCCc1ccc(F)cc1` gave ClpP mod inactive, TDP1 cell noCPT inactive and DT40 TDP1 CPT inactive.
`COc1ccccc1-c1nc(SCC(=O)c2ccccc2)n[nH]1` gave ClpP mod inactive, TDP1 cell noCPT 16.4µM, DT40 TDP1 CPT inconclusive and TDP1 block inactive.
CCC(Sc1nc2n[nH]c(C)c2c(=N)n1-c1ccc(Br)cc1)C(=O)N(CC)CC (stereo not given) was read as ClpP mod inactive, TDP1 cell noCPT 15µM, DT40 TDP1 CPT 18µM and TDP1 block inactive.
Screening CN(C)N=Nc1ccc(-c2cn(Cc3ccccc3)cn2)cc1 returned TDP1 cell noCPT 26µM and DT40 TDP1 CPT inactive.
O=C(Nc1ccc2c(c1)OCO2)c1cc2ncc(Br)cn2n1 was read as ClpP mod inactive, TDP1 cell noCPT 21µM, DT40 TDP1 CPT inconclusive and TDP1 block inactive.
O=C(NC1CCCCC1)C(c1ccc(F)cc1)N(Cc1ccccc1)C(=O)CN1C(=O)c2ccccc2S1(=O)=O (stereo not given) was read as ClpP mod inactive, TDP1 cell noCPT 21µM, DT40 TDP1 CPT 21µM and TDP1 block inactive.
For Cc1ccc(C)c(NC(=S)NCc2cccs2)c1 the results were ClpP mod inactive, TDP1 cell noCPT 29.1µM, DT40 TDP1 CPT inconclusive and TDP1 block inactive.

Source: PubChem BioAssay
